Screening results as filed in PubChem BioAssay.
Compounds with a hit are over-represented: about 9.6% of the library has one in this group of screens.
L major viab = inhibitors of Leishmania major promastigote growth | Leishmania major promastigotes, resazurin fluorescence viability | inhibition, % at 10 µM | actives 9% (n = 200,000) | AID 1063; in the data active = inhibition above about 50%;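 also: promastigotes grown with compound for 44 hours at 28 °C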
HCT116 PTEN-null = PTEN-deleted cell growth suppression | HCT116 PTEN-null viability, CellTiter-Glo, 60 h; active compounds read low | viability, % at 10 µM | actives 1.2% (n = 140,000) | AID 827;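 active = viability at or below a set limit, 4 SD under the median of all tested compounds, cut at about 3.7% in these data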;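 also: PTEN knockout HCT116 line with beta catenin targeted HCT116 as companion control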
bCat KO growth = beta-catenin-lacking colon tumor cell growth suppression; HCT116 beta-catenin knockout viability, CellTiter-Glo, 60 h; active compounds read low; viability, % at 10 µM; actives 1.5% (n = 140,000); AID 818;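 active = viability at or under a set limit, the compound median less 4 SD, cut at about 6% in these data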;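 also: 0% = Hyamine 1622 control at 20 µM and 100% = untreated cell control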
INS promoter inh = TRM-6 insulin promoter activity inhibition; TRM-6 cells (human fetal islet line), insulin promoter-eGFP reporter, imaging; reporter expression induced with tamoxifen; inhibition, % at 2 µM; actives 0.9% (n = 130,000); AID 1273;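 active = inhibition above the mean plus 3 SD, with well images judged a real hit on visual review, cut at about 60% in these data, passing the limit was not always enough; inconclusive = inhibition over the cutoff but images rejected on review; inactive = inhibition not above the cutoff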
Autophagy HCS = autophagy modulation, high-content screen. MEF GFP-LC3 puncta imaging; test concentration mostly 10 µM. calls only at 10 µM (by protocol). actives 0.98% (n = 190,000). AID 463193;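 active = percentage of spot-positive cells more than 3 SD above its plate mean, without a fluorescence outlier flag or 80% toxicity; inconclusive = no clear call, values can overlap the other calls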;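 also: spot-positive cell cutoff set from DMSO-treated cells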
Insulin prom up = MIN6 insulin promoter up-regulation; MIN6 insulin promoter-GFP reporter, high-content imaging; active compounds read high; z-score at 5 µM; actives 0.3% (n = 190,000);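 active = z-score above 3 at 5 µM with at least 500 cells counted in the well; inconclusive = wells under 500 cells, flagged as cytotoxic or low count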
Active calls of the source: *; i = inactive; u = inconclusive; x = no result given; + = active, no number.

SMILES	L major viab	HCT116 PTEN-null	bCat KO growth	INS promoter inh	Autophagy HCS	Insulin prom up
CCn1c(C)nc2cc(C(=O)NNC(=S)Nc3ccccc3OC)ccc21	x	x	x	x	x	-0.54
Cc1cc(/C=C2/NC(=S)NC2=O)c(C)n1-c1cccnc1	-1	x	x	x	i	0.06
CCCN1CCC(NC(=S)Nc2ccc([N+](=O)[O-])cc2)CC1	83*	x	x	x	i	0.85
Cc1ccc(Cl)cc1NC(=S)NCc1cccn1C	51*	90	88	-94	i	-0.86
Cc1ccc(C(=O)N(CCCN(C)C)c2nc3ccc(Cl)cc3s2)cc1C	82*	x	x	-29	i	-0.37
Cc1cc(C(=O)N/N=C(\CCC(=O)O)c2cccs2)c2ccccc2n1	-5	x	x	-20	i	-0.02
COC(=O)c1ccc(CN2CCN(CCc3ccccc3)C(CCO)C2)cc1 (stereo unspecified)	91*	x	x	x	i	-0.54
Clc1ccc2c(NCc3ccccn3)ncnc2c1	3	79	82	71	i	0.84
Cc1cc(C2=NNC(=NC3CCCCC3)SC2)c(C)n1-c1c(C)n(C)n(-c2ccccc2)c1=O	43	90	87	-1	i	0.5
CC(C)(CO)NC(=O)CC1C(=O)NCCN1CC(c1ccccc1)c1ccccc1 (stereo unspecified)	-5	x	x	x	i	0.01
O=C(Nc1ccc(F)cc1)NC1CCN(Cc2ccccc2)CC1	55*	x	x	x	i	-3.3
Cc1cc(C)c(S(=O)(=O)NNC(=O)C2CCN(Cc3ccccc3)CC2)c(C)c1	91*	81	83	14	i	x
COc1cc(OC)cc(C(=O)Oc2ccc(/C=N/Nc3nc4ccccc4s3)cc2OC)c1	6	79	71	33	i	-0.67
O=C(CN1CCN(Cc2ccccc2)CC1)Nc1cccc(S(=O)(=O)N2CCCCCC2)c1	79*	x	x	x	i	-0.62
OCC1(Cc2cccc(Cl)c2)CCCN(Cc2sc(N3CCCC3)nc2Cl)C1 (stereo unspecified)	14	x	x	x	i	-0.6
OCc1nc2ccccc2n1C/C=C/c1ccccc1	1	90	99	9	i	-0.46
O=C(NC1CCCCC1)N1CCCC(CNS(=O)(=O)Cc2ccccc2)C1 (stereo unspecified)	18	x	x	-21	i	-0.19
COc1ccc(CNC(=O)CSc2ncn[nH]2)cc1	-8	100	103	-76	i	x
COC(=O)c1cn(-c2ccc(Cl)cc2)c(=O)c2ccccc12	58*	89	95	36	i	0.89
CCOC(=O)N1CCN(CCC(=O)c2ccc(OC)cc2)CC1	82*	x	x	17	i	0.4
O=C(CN1CCN(c2ccccn2)CC1)N1c2ccccc2Sc2ccc(C(F)(F)F)cc21	68*	66	49	38	i	-1.3
Cc1c(CCOC(=O)C23CC4CC(CC(C4)C2)C3)sc[n+]1Cc1ccccc1	98*	78	76	-24	i	-0.7
C=CCC(c1ccccc1F)N(CCN1CCOCC1)C(=O)Nc1cccc(Cl)c1 (stereo unspecified)	93*	72	79	-34	i	-0.71
O=C(NCCCN1CCOCC1)C(=O)N/N=C/c1c2ccccc2cc2ccccc12	-3	2.2*	1.6*	12	i	-0.34
COc1ccccc1/C=C/C=N/N1CCN(Cc2ccc(Cl)cc2)CC1	85*	92	99	x	i	-0.1
SMILES	L major viab	HCT116 PTEN-null	bCat KO growth	INS promoter inh	Autophagy HCS	Insulin prom up
O=S(=O)(/N=C(/Nc1ccccn1)c1ccc(Cl)cc1)c1ccc(Cl)cc1	-3	97	97	13	i	x
OCCC1CN(Cc2cccc(-c3ccco3)c2)CCN1Cc1ccsc1 (stereo unspecified)	85*	x	x	0	i	-0.39
COC(=O)Oc1ccc(/C=N/NC(=O)CN(c2ccccc2Cl)S(C)(=O)=O)cc1OC	-15	104	95	29	i	0.1
COc1ccc(OC)c(-c2csc(N(CC3CCCO3)C(=O)C3CCCCC3)n2)c1 (stereo unspecified)	4	x	x	x	+	-0.14
COc1cc(/C=C/C(=O)N(Cc2ccccc2)c2ccccn2)cc(OC)c1OC	2	94	95	33	i	0.22
Clc1ccccc1CN1CCC(Cc2ccccc2)CC1	33	82	87	x	i	2.6
COc1ccccc1-n1c(=O)oc2ccc(Cl)cc2c1=O	0	1.9*	1.2*	14	i	x
CCCC(=O)Nc1ccc(N2CCN(S(C)(=O)=O)CC2)cc1	8	95	90	56	i	-0.2
